Test systems include SR leukemia; RPMI-8226 leukemia; OVCAR-8 ovarian; OVCAR-5 ovarian; OVCAR-4 ovarian; SK-OV-3 ovarian; IGROV1 ovarian; OVCAR-3 ovarian; HS 578T breast; NCI/ADR-RES ovarian; T-47D breast; BT-549 breast; MDA-MB-435 melanoma; SW-620 colon; MCF7 breast; HCT-116 colon; HCC-2998 colon; KM12 colon.
Test in all cases: NCI-60 one-dose screen, 48 h (100 = growth as untreated, 0 = no growth, -100 = all killed)
Holding throughout (conditions): 10 µM unless noted

SMILES strings stand for the structures. This is part of a sample that, as a whole, favours compounds with a hit. Of some 83,000 tested, about 20% had one in any assay.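 How to read the values: 0–100, growth inhibition (40 = 60% inhibited); 0, no net growth; -100 to 0, cell death (-40 = 40% of starting cells died; -100 = all dead).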 A number with no mark means an inactive call. Active and inactive are the calls of the source. How the source made its calls: active means growth percent below 10; inactive means the rest.

Turning to `CC(=O)c1cc2c(N)c(C(=O)Nc3cccc4ccncc34)sc2nc1C`, the growth in the test with SR leukemia was 49.8%; with RPMI-8226 leukemia, 103%; in the test with OVCAR-8 ovarian, 108%; in the test on OVCAR-5 ovarian, 106%; in the test with OVCAR-4 ovarian, 110%; in the test on SK-OV-3 ovarian, 93.4%. The growth in the test on IGROV1 ovarian was 101%; in the test on OVCAR-3 ovarian it was 103%; in the test with HS 578T breast, 91.3%; with NCI/ADR-RES ovarian it was 108%; with T-47D breast, 97.1%; in the test on BT-549 breast it was 102%. Further, the growth was 6.83% (active) with MDA-MB-435 melanoma; 101% in the test with SW-620 colon; 83.7% in the test on MCF7 breast; 102% in the test on HCT-116 colon; 107% in the test with HCC-2998 colon; 101% in the test with KM12 colon.

Regarding `CC(=O)CCC(=O)OCc1cc(=O)c(O)co1`, the growth with SR leukemia is 86.4%; with RPMI-8226 leukemia it was 107%; in the test with OVCAR-8 ovarian, 108%; with OVCAR-5 ovarian it was 93.5%; in the test with OVCAR-4 ovarian, 112%; in the test on SK-OV-3 ovarian, 128%. Besides, the growth is 98.6% with IGROV1 ovarian; 106% with OVCAR-3 ovarian; 103% in the test on HS 578T breast; 98.3% with NCI/ADR-RES ovarian; 111% in the test on T-47D breast; 102% in the test on BT-549 breast. The growth in the test on MDA-MB-435 melanoma was 106%; with SW-620 colon, 97%; with MCF7 breast, 99%; in the test on HCT-116 colon, 97.3%; with HCC-2998 colon, 87.3%; with KM12 colon, 93.5%.

In the case of `Cc1cc2nc3c4cccc(O)c4n(CCN(C)C)c3nc2cc1C`, the growth was 4.12% (active) with SR leukemia; -5.71% (active) with RPMI-8226 leukemia; 38% in the test with OVCAR-8 ovarian; 55.3% with OVCAR-5 ovarian; 44.4% in the test with OVCAR-4 ovarian; 46.3% with SK-OV-3 ovarian. The growth in the test with IGROV1 ovarian was 19.1%; in the test on OVCAR-3 ovarian, 45.4%; with HS 578T breast, 72.8%; in the test on NCI/ADR-RES ovarian it was 32.3%; with T-47D breast, 64.3%; with BT-549 breast it was 77.4%. Also, the growth in the test with MDA-MB-435 melanoma is 45.4%; with SW-620 colon, 20.6%; with MCF7 breast it was 23.5%; in the test with HCT-116 colon, 22%; in the test on HCC-2998 colon, 24.5%; in the test with KM12 colon, 37.7%.

Turning to `CCCCCCCCOc1ccc(/C=N/Nc2cc(C)nc3ccc(Br)cc23)cc1`, the growth is -14.3% (active) in the test with SR leukemia; 36.6% in the test on RPMI-8226 leukemia; 46.4% in the test on OVCAR-8 ovarian; 101% in the test on OVCAR-5 ovarian; -1.74% (active) with OVCAR-4 ovarian; 104% in the test on SK-OV-3 ovarian. The growth in the test on IGROV1 ovarian was 62.5%; in the test on OVCAR-3 ovarian it was 67.1%; with HS 578T breast it was 64.1%; in the test with NCI/ADR-RES ovarian, 65.1%; with T-47D breast, 80.9%; in the test with BT-549 breast, 95.6%. The growth with MDA-MB-435 melanoma is 64.7%; in the test with SW-620 colon, 8.02% (active); in the test with MCF7 breast, 15.8%; in the test on HCT-116 colon it was 6.51% (active); with HCC-2998 colon, 89.8%; in the test with KM12 colon, 57%.

As to `C[C@H]1[C@H](C)CC[C@]2(C(=O)NCC#CCN3CCN(C)CC3)CC[C@]3(C)C(=CC[C@@H]4[C@@]5(C)Cc6c([nH]c7ccccc67)C(C)(C)[C@@H]5CC[C@]43C)[C@H]12`, the growth in the test with SR leukemia was 4.29% (active); in the test with RPMI-8226 leukemia it was 67%; in the test on OVCAR-8 ovarian, 90.2%; with OVCAR-5 ovarian it was 94.4%; in the test on OVCAR-4 ovarian it was 83.2%; in the test with SK-OV-3 ovarian, 86.9%. In addition, the growth in the test on IGROV1 ovarian is 93.6%; in the test with OVCAR-3 ovarian, 82.6%; in the test on HS 578T breast it was 82.8%; in the test on NCI/ADR-RES ovarian it was 82.8%; in the test with T-47D breast, 76.7%; with BT-549 breast, 99.6%. In addition, the growth was 52.2% in the test with MDA-MB-435 melanoma; 57.5% with SW-620 colon; 41.3% with MCF7 breast; 25.8% in the test with HCT-116 colon; 76.6% with HCC-2998 colon; 75.2% in the test with KM12 colon.

Regarding `Cn1c(-c2c(N)n(CCCN3CCOCC3)c3nc(C#N)c(C#N)nc23)nc2ccccc21`, the growth in the test on SR leukemia was -57.7% (active); in the test on RPMI-8226 leukemia, 5.09% (active); with OVCAR-8 ovarian, 48.1%; in the test on OVCAR-5 ovarian, 82%; in the test with OVCAR-4 ovarian, 73.7%; in the test with SK-OV-3 ovarian, 93.6%. The growth in the test with IGROV1 ovarian was 65.6%; in the test on OVCAR-3 ovarian, 65.5%; with HS 578T breast, 94.3%; in the test with NCI/ADR-RES ovarian, 78.6%; with T-47D breast, 49.9%; with BT-549 breast, 35.6%. In addition, the growth with MDA-MB-435 melanoma is 79.3%; with SW-620 colon, 39.7%; in the test with MCF7 breast, 52.9%; in the test with HCT-116 colon, 22.7%; in the test with HCC-2998 colon, 80%; in the test on KM12 colon, 75.6%.

On to `O=S(=O)(NCCNc1nccc(-c2c(-c3cccc(O)c3)nc3occn23)n1)c1ccc(C(F)(F)F)cc1`, for which the growth was 110% in the test on SR leukemia; 105% with RPMI-8226 leukemia; 102% with OVCAR-8 ovarian; 138% in the test with OVCAR-5 ovarian; 118% in the test with OVCAR-4 ovarian; 95.8% with SK-OV-3 ovarian. Also, the growth with IGROV1 ovarian is 73.8%; with OVCAR-3 ovarian, 113%; with HS 578T breast, 100%; in the test on NCI/ADR-RES ovarian, 105%; in the test with T-47D breast, 79.2%; in the test with BT-549 breast, 107%. In addition, the growth in the test with MDA-MB-435 melanoma was 45%; in the test with SW-620 colon, 126%; in the test on MCF7 breast, 67.2%; in the test on HCT-116 colon, 90.1%; with HCC-2998 colon, 132%; in the test on KM12 colon, 94.4%.

`O=S(=O)(NCCNc1nccc(-c2c(-c3cccc(O)c3)nc3occn23)n1)c1cccc(F)c1`: the growth is 84.7% in the test on SR leukemia; 97% in the test with RPMI-8226 leukemia; 89.9% in the test on OVCAR-8 ovarian; 128% in the test on OVCAR-5 ovarian; 121% in the test with OVCAR-4 ovarian; 91.8% with SK-OV-3 ovarian. The growth is 50.5% with IGROV1 ovarian; 94.7% with OVCAR-3 ovarian; 101% in the test with HS 578T breast; 107% in the test on NCI/ADR-RES ovarian; 73.7% in the test with T-47D breast; 104% with BT-549 breast. Moreover, the growth in the test on MDA-MB-435 melanoma was 34.3%; in the test on SW-620 colon, 115%; with MCF7 breast, 57%; in the test with HCT-116 colon, 70.4%; with HCC-2998 colon it was 129%; in the test with KM12 colon it was 88.2%.

The values above are taken from PubChem BioAssay (NCI).
